B1: d4r4_design_ppi_396_dldesign_0_cycle0_af2pred (protein)
chain: AEAAAFAAAKAAAAKAFAEAYEAANALLASGKYKEEAEKGKKELKELAKKLKAAKTAEEAKKVAEEAKKLAEKLKKLLEEAE
B2: d4r4_design_ppi_253_dldesign_0_cycle1_af2pred (protein)
chain: MEEKKEEARRIVREAREEARKAAAESPEAALKAAEKVKERRKELEEKVDFKTAESASARFEQIIEALKIAAKKLAA
B3: d4r4_design_ppi_490_dldesign_0_cycle1_af2pred (protein)
chain: AEVEKEAKKAATEAREAVAELRGLAQEAKLKGVEEAKKVAEEAIKEASALLKEAAKEKDPEKALKLAKEAYKVAKEAIKKAKKLLE
B4: d4r4_design_ppi_265_dldesign_0_cycle1_af2pred (protein)
chain: SKEEEEAKKTKEEAEKRLKKALEEAKKLGEAEVDAVKQIVEAGKKAAAAAETPKEAAEALAKAAKTAESIIKTAKEAKKR
B5: d4r4_design_ppi_490_dldesign_0_cycle0_af2pred (protein)
chain: AKTEEEAKKAATEASEAVADLRGYEQEAKIKGNEEAAKVAKEAIKEAAKLAKEAAASKDPKEALKLAKEALKVAKKAIEEVKKLLE
B6: d4r4_design_ppi_338_dldesign_0_cycle1_af2pred (protein)
chain: SLNEEAKKEAEKLVEKAKKALKESPEAGEKAVKEMANKYHEYLELGVDKEVVERLRKEAKELKEEVKRKKKELEEEKLA
B7: d4r4_design_ppi_269_dldesign_0_cycle1_af2pred (protein)
chain: DVEEAREKNLEIAKKAIEEARKVAKEAEKKPEYREKAKELRKEAEELEKLAEEGKKDPLMATLAGVQGRRLLEEARKLRKELEEE
B8: d4r4_design_ppi_394_dldesign_0_cycle1_af2pred (protein)
chain: MEIQKENDAEAGLERAKHAKEVAKKALENKPKLSLEEVAEILKKAAERAEKAAKTEEGKKLAKELKEEAKKVEAELKKAQ
B9: d4r4_design_ppi_481_dldesign_0_cycle1_af2pred (protein)
chain: MADEASAEIRLENAKDAAKIWIKKVEKIDPELAKEYAAKMKEAAKKPDKEGAKKAREIAKEVKKKAEELEKKAKEKEEEKKKEEEEK
B10: d4r4_design_ppi_349_dldesign_0_cycle0_af2pred (protein)
chain: SEKEKLLEKYKETLEELRKVRKELAKEKKNLDKETFTKIANELQDARNESAYYKQQGDYKKALEAAEKALEIAKEGLKKAKEAA
B11: d4r4_design_ppi_491_dldesign_0_cycle1_af2pred (protein)
chain: SANKELADAIKEAAKEAQAAANAAKEAYADDPAKAKEFADKMEKKIDEAHNSDLETAKKIAEEAKKEKEKAKAALKKAKA
B12: d4r4_design_ppi_410_dldesign_0_cycle0_af2pred (protein)
chain: AAAAAAAQKAEMDRTVAAAERQTAILEKRLKAAGLTALADKVKAALAALKAAAEAGDYEAAKKAAAALAKAAAEAREAVAEKEVKA
B13: d4r5_design_ppi_20_dldesign_0_cycle1_af2pred (protein)
chain: MNLEELKKKVKEYTKELGKKAGVSEEEIKELAELAAEAASLSSDTTKEVLEDYAKESSEKVAKVAKETAEYAIEIKKKAR
B14: d4r4_design_ppi_303_dldesign_0_cycle0_af2pred (protein)
chain: MAERAAIMEEARENAIKAYEYAVKLKKIDPELGKEYMKKIDKLMKEAVEAAKDAEKAKKKAEEIKKLAEEIEKIAKEK
B15: d4r4_design_ppi_439_dldesign_0_cycle1_af2pred (protein)
chain: AEEEERERRVREAAEWLVEAPVRLANEAALRAGELAGDSDLALEIQALNNYNREEGARAALASPAREVVAEATEEVRRRREAERAAA
B16: d4r4_design_ppi_257_dldesign_0_cycle1_af2pred (protein)
chain: AEAKAAREAEFKALVEKAEAAADAAMAKATTIEEKKAILDLFNEAARHAKRGAANPETAAADLAAAKAKLAEIEAKAKA
B17: d4r4_design_ppi_240_dldesign_0_cycle0_af2pred (protein)
chain: MKEKQEKARAEARAEHVKEAIEKYYKEAAKGDKKEALKKTAEFAKEAAKKAKYPLTKEIALALAEEYAKKAA
B18: d4r4_design_ppi_253_dldesign_0_cycle0_af2pred (protein)
chain: MEELREEARRRMREARERAGEAAATSPEAAREAAEEVRRIAEELRKRVDWQTGARAEAQAEQIVEALERAAKAMEA
B19: d4r5_design_ppi_25_dldesign_0_cycle1_af2pred (protein)
chain: EEKEAVKKAAKIIQEMREKGLELIHEAKIKGSKEIAEEGIKKAEELGKKALEAAEKASPEERKKVEEKVEKTLKRIKEEAEKVIKE
B20: d4r4_design_ppi_471_dldesign_0_cycle0_af2pred (protein)
chain: EEAEKVAKEAREVGKEAAEAGLKKTAAEAFAAANRVRAALAFKKANPEKGQPILEEEVKEAKEVIEKAKKEIAAKKAAA
B21: d4r5_design_ppi_34_dldesign_0_cycle1_af2pred (protein)
chain: EEEKLKAAEAAARNLKLAIEAAKTEGKEYGILYMESAVQAGEIVGLGEKVKETKEALEKNPEEGIKLAEELKKEFEAIV
B22: d4r4_design_ppi_471_dldesign_0_cycle1_af2pred (protein)
chain: EEAKKVAEEAKKVGKEAAKAGLEKLAAEAFEASYKVKAAYDFYKKNPEKGKEILEEEVKEAKKVIEKAKKEIKKAKAKA
B23: d4r5_design_ppi_25_dldesign_0_cycle0_af2pred (protein)
chain: EKEEALKKAANIIQKMREEGTAGINEAKVSGSKEIAKEAIKKAEELAKKALEEASKATPEDYEKAKEKVKRILERLKKEAEKVIKE
B24: d4r4_design_ppi_299_dldesign_0_cycle0_af2pred (protein)
chain: KSELAKKAADETSKALSYIRAFAKYKPEKGKEIEDLLLDEEKMEEAAELAEKAAKEAETEEEKEIAKKAAEHIRKAKEYLEKLK
B25: d4r4_design_ppi_373_dldesign_0_cycle1_af2pred (protein)
chain: SEKEARIKEAVALMDKAAEEAAEKAKTTELANKAFRAATTAAKAAASGEDWPKGEAAVKELKKADPEAGKIIEEAAKQAAEIIA
B26: d4r5_design_ppi_37_dldesign_0_cycle0_af2pred (protein)
chain: GGAVDQVVDNVAKAVGAEAGARIRAAYEEGPEKAIATLEELAARLAAEDPELGAKAAKAARVLRSIVEDEKR
B27: d4r4_design_ppi_411_dldesign_0_cycle1_af2pred (protein)
chain: SAAEVAALEKAARAAIAAALAAAKAALADPSTLAEQKKAAEAALAAAREAAAAARWKDYEVGEALRKELAAAEKEVKATIAEAQKKKE
B28: d4r4_design_ppi_344_dldesign_0_cycle1_af2pred (protein)
chain: DPLTLAQEGLTEARYNAKDPEKALAILTATVAAGTAALAALAADPATAPLAAAGLATLARYGAKVGAEILANAKEKEA
B29: d4r4_design_ppi_373_dldesign_0_cycle0_af2pred (protein)
chain: AARAAAQKEAVALMAEAAEKAAEKAKKTSVAAEAFRAATKAAQAAASGEKWPEGEAAVEKLKKLDPEAGKIIAEAAAKAKAIMA
B30: d4r5_design_ppi_7_dldesign_0_cycle1_af2pred (protein)
chain: EESKELRIKAISLLSSAAFYAKTLGPEGKYFEKAAELALTDLEKAIEEAKKALKAAEKLDKELAKRVEKAIEYLKKALE
B31: d4r4_design_ppi_486_dldesign_0_cycle0_af2pred (protein)
chain: MEETIERAKEAAREALEAAREAAKKNAADPEKVKKLAELAQKAQEARAEALAKPEKAEEALKRIEEYLKEAKEILE
B32: d4r4_design_ppi_251_dldesign_0_cycle1_af2pred (protein)
chain: DSDEKAKELLEEAEKYLEEGEKLMEEGKYEEAVLLYRRAQVAALSAELSATTEELKEKAKELLKKAEEKLKEAEEALKKAEEEKK
B33: d4r4_design_ppi_356_dldesign_0_cycle1_af2pred (protein)
chain: DLEEKAKEGLKKMEEEGKKNPELGKKVKELLEKGKEDGLKGVVEAAKLLTKEAGEEIKPYAAAIVHYERLKK
B34: d4r4_design_ppi_486_dldesign_0_cycle1_af2pred (protein)
chain: MEEVVKKAEEAAKKAVEAAREAAKKNAADPEKVKYLAELAQEALEARAVALAKPELAEEELKKIEEKRKKAEEILA
B35: d4r4_design_ppi_269_dldesign_0_cycle0_af2pred (protein)
chain: SVEEAKKKNLKIAEEAIKLAEEVAKELEKNEKYKEKAEEFKKKAKELKELKKKGEEDALDATLAGVYGKRLKKKAEEEKKKLEEE
B36: d4r5_design_ppi_34_dldesign_0_cycle0_af2pred (protein)
chain: EEEKKEAAKKAAELIERAIEAAKTEGKEYGIIYMEAAVEAAKKVGLGEKAKEALKALEKDEEEGIKLAKELREEFEKLI
B37: d4r4_design_ppi_349_dldesign_0_cycle1_af2pred (protein)
chain: SEAAKYKAQYEATKKQLKETSAKLKEEKKNLSAETYKEYANKLQEARQKSTYYKAKGDYKNALAAMQEALDIAQQALAEAQKAK
B38: d4r5_design_ppi_19_dldesign_0_cycle0_af2pred (protein)
chain: MEEKLKEAAKKVQEAYQLAAENKEKREELRELAKKARESLKEAEKAYKEGKEEEAEKYLEKSFEYNKEAEELYKKTKKEKEEKEKK

Target: VTCN1, Q7Z7D3
Sequence (Q7Z7D3 whole entry): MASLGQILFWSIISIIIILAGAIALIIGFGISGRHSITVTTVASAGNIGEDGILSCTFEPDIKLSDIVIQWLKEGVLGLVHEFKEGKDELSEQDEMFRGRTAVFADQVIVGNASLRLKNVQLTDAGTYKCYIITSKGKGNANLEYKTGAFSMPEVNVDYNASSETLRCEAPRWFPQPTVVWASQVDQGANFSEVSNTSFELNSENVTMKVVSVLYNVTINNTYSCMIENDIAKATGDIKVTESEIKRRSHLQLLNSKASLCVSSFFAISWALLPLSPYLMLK

Binding in a display sort, inactive:
B1 not found
B2 not found
B3 not found
B4 not found
B5 not found
B6 not found
B7 not found
B8 not found
B9 not found
B10 not found
B11 not found
B12 not found
B13 not found
B14 not found
B15 not found
B16 not found
B17 not found
B18 not found
B19 not found
B20 not found
B21 not found
B22 not found
B23 not found
B24 not found
B25 not found
B26 not found
B27 not found
B28 not found
B29 not found
B30 not found
B31 not found
B32 not found
B33 not found
B34 not found
B35 not found
B36 not found
B37 not found
B38 not found
